# According to PubChem BioAssay (NCATS):
# This is one part of the list. Inconclusive results are not listed. Activity calls are given as the source filed them. Calls follow the shape of the dose curve; as a rule, active = well fitted inhibition curve with a large enough effect; inconclusive = small, poorly fitted or top-dose-only effect; inactive = flat fitted curve, though single readings scatter.
# Molecular target: Fructose-bisphosphate aldolase A (Oryctolagus cuniculus) (UniProt P00883)
# Test: qHTS Assay for Inhibitors of Fructose-1,6-bisphosphate Aldolase from Giardia Lamblia: Rabbit FBPA Selectivity (AID 2794); also: nearly all actives have a fitted effect of over 60% in size
# Settings: Rabbit muscle FBPA enzyme inhibition, selectivity counter-screen; series mostly up to 57.5 µM
# Excerpt: NIH Chemical Genomics Center [NCGC]
# NIH Molecular Libraries Probe Production centers Network [MLPCN]
# Assay Provider: Osnat Herzberg, University of Maryland
# The objective of this project is to obtain compounds that inhibit Giardia lamblia growth. G. lamblia is a human pathogen which afflicts impoverished nations; it is the most common cause of outbreaks of diarrhea in the United States. During the course of our study of potential drug targets in Giardia, we have identified the Class II (Zn2+ functions in electrophilic catalysis) fructose-1,6-bisphosphate aldolase (FBPA) as an excellent candidate for drug targeting. FBPA is a key glycolytic pathway enzyme, essential for G. lamblia survival. The human FBPA belongs to the Class I aldolases, which have a different substrate binding site structure and a radically different catalytic mechanism (employing a lysine-Schiff base intermediate). Therefore, affinity-based or mechanism-based inhibitors of the Giardia FBPA are expected not to interfere with the catalytic function of the human FBPA.
# A glyceraldehyde-3-phosphate dehydrogenase/triose phosphate isomerase/NAD/arsenate coupled assay was adapted to the 1536-well HTP format for use in the primary screen. This was done by coupling it to a diaphorase/resazurin/resorufin reaction that can be monitored by fluorescence (excitation, 544 nm; emission, 590 nm). Compounds identified in this screen will be further evaluated by coupling the glycerol-3-phosphate/triose phosphate isomerase/NADH assay to a phenazine methosulfate/tetranitroblue tetrazolium color reaction. False positives due to the dehydrogenases and diaphorase inhibition will be eliminated, and selectivity assay will triage inhibitors of mammalian triose phosphate isomerase and the Class I FBPA. G. lamblia FBPA inhibitors identified by the in vitro analyses will be examined for growth inhibition of Giardia trophozoites, and for cytotoxicity in human cells.
# This assay addresses whether hits in the primary screen are selective for […] FBPA, by using rabbit FBPA enzyme in the protocol.
# Step,Parameter,Value,Description
# 1,Coupling enzyme reagent,2 uL,glyceraldehyde-3-phosphate
# 2,Compound,23 nL,3.68 nM-57.5 uM final concentration
# 3,Time,10 min,RT Incubation
# 4,Substrate/detection Reagent,2 uL,Substrate + enzyme coupling system + AmpLite Red kit
# 5,Time,20 min,RT Incubation
# 6,Detector,525 nm/598 nm (Fluorescence),ViewLux Fluorescence Read (Read 1)
# 1,Medium-binding black solid-bottom Kalypsys plates. FRD or Kalypsys dispenser.
# 2,Compound Library (10 mM ,1:5 dilution). Pin-transferred for a [final] range of 3.68 nM-57.5 uM.
# 4,FRD or Kalypsys dispenser, 2 uL of reaction mixture. Bottle kept at 4C and covered in foil to protect from light.
# 6,ViewLux Protocol 1194; Excitation filter wheel A (525/20 Pol; BODIPY TMR FP), Emission filter wheel B (598/25 S; BODIPY TMR FP S).
# Keywords: Fructose-bisphosphate aldolase, FBPA , Giardia lamblia , Giardia, HTS, Inhibitors
# Fructose-bisphosphate aldolase A (Oryctolagus cuniculus), sequence (P00883 whole entry, looked up): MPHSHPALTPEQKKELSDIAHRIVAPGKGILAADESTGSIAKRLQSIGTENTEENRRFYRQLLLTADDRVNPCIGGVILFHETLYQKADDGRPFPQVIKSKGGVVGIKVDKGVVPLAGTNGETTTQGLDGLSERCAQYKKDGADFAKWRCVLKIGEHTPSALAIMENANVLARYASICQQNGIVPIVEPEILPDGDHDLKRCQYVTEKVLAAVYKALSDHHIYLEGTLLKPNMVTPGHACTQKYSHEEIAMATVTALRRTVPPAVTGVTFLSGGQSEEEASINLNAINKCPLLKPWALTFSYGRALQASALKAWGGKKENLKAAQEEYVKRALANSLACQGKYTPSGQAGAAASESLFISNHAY
row,SMILES,outcome
1,Cc1nnc(SCC2=C(C(=O)O)N3C(=O)C(NC(=O)Cn4nc(C)c(Cl)c4C)C3SC2)s1 (stereo not given),inactive
2,Cn1nnc(NC(=S)NC(=O)c2ccccc2)n1,inactive
3,CSc1n[nH]c(=S)n1N,inactive
4,CN(C)CCOc1ccc(Cl)cc1C(C)(C)C,inactive
5,COc1ccc(CN2CCN(Cc3ccc(OC)c(OC)c3OC)CC2)cc1,inactive
6,CC1CCCN(S(=O)(=O)c2ccc(C(=O)Nc3nnc(-c4ccncc4)o3)cc2)C1 (stereo not given),inactive
7,O=C(N/N=C/c1ccccn1)c1cccnc1,inactive
8,COc1ccc(N=Nc2c(-c3ccc(OC)cc3)[nH]oc2=O)cc1,inactive
9,COc1ccc(Cl)cc1C(=O)NNC(=O)c1nc2nc(C)cc(C)n2n1,inactive
10,CC(=O)NC1CCN(CC(=O)Nc2nccs2)CC1,inactive
11,Oc1ccc2ccccc2c1N=Nc1nccs1,inactive
12,O=C(Nc1nnc(-c2ccco2)o1)c1ccc(S(=O)(=O)N2CCOCC2)cc1,inactive
13,CCc1ccc2c(c1)C1(NN=C(c3ccccc3)S1)C(=O)N2 (stereo not given),inactive
14,CC(C)(c1ccccc1)c1ccc(OCCN2CCCC2)cc1,inactive
15,C=CCNC(=S)/N=c1/ccccn1Cc1ccccc1,inactive
16,Cc1cc(C)c2c(=O)[nH]c(SCC(=O)Nc3ccc(Br)cc3)nc2n1,inactive
17,Cc1cccc(C)c1OCCN1CCOCC1,inactive
18,O=C(O)Cn1c(Cc2ccccc2)nc2ccccc21,inactive
19,O=[N+]([O-])c1ccc2nc(-c3ccccn3)[nH]c2c1,inactive
20,COc1cc(CN2CCN(Cc3ccc(C)cc3)CC2)c([N+](=O)[O-])cc1OC,inactive

row,SMILES,outcome
1,O=C(CN1CCN(Cc2ccccc2)CC1)Nc1ccc(F)c(F)c1,inactive
2,O=C1CCCN1CCCNC(=S)Nc1ccc(F)c(Cl)c1,inactive
3,Cc1cc(C)n(-c2ccc(Cl)c(C(=O)O)n2)n1,inactive
4,CN1C(=O)/C(=C\c2ccc(-c3ccccc3)o2)SC1=S,inactive
5,Cc1nnc(N/N=C/c2ccccn2)[nH]c1=O,inactive
6,COc1ccccc1CN1CCN(Cc2cc(OC)c(OC)cc2OC)CC1,inactive
7,CCS(=O)(=O)c1cc([N+](=O)[O-])c(Sc2ccccc2N)s1,inactive
8,Cc1cnc(NC(=O)c2ccccn2)s1,inactive
9,Oc1[nH]c2ccc(Br)cc2c1N=Nc1nn[nH]n1,inactive
10,CCN(CC(=O)NC(=O)NCc1ccccc1)Cc1nc2ccccc2c(=O)[nH]1,inactive
11,Clc1cccc(CN2COc3c(cc(Cl)c4cccnc34)C2)c1,inactive
12,CNC(=S)N/N=C/c1ccc(N2CCOCC2)s1,inactive
13,Cc1ccc(OCCCCc2c(C)n[nH]c2C)cc1,inactive
14,CN1CCN(CCCCOc2ccccc2-c2ccccc2)CC1,inactive
15,COC(=O)CC1=NN(c2nc(C)cc(C)n2)C(=O)C1,inactive
16,O=[N+]([O-])c1cc([N+](=O)[O-])c2cccnc2c1O,inactive
17,CN1CCCc2cc(C#N)c(=O)[nH]c21,inactive
18,O=c1nc(N/N=C/c2ccco2)cn[nH]1,inactive
19,CCN(CC(=O)Nc1ccc(S(=O)(=O)N2CCCC2)cc1)CC(=O)Nc1cccc(OC)c1,inactive
20,O=C(Nc1ccccc1Cl)O/N=C(/c1ccccc1)c1ccccn1,inactive
